The subject of assay [1] is Klebsiella pneumoniae. The settings on record: Concentration 32 ug.mL-1, ASSAY_TEST Inhibition of Bacterial Growth, detection method Absorption (OD600), MEDIA CAMHB, plate type 384well, NBS, CORNING #3640, time 18 hr.
Assay [2] deals with Candida albicans. The settings on record: 32 ug/mL.
Assay [3] deals with Cryptococcus neoformans. Particulars: Concentration 32 ug.mL-1, ASSAY_TEST Inhibition of Fungal Growth, detection method Resazurin, Absorption (OD600-OD570), plate type 384well, NBS, CORNING #3640. (Alamar Blue is a resazurin reagent that responds to reducing activity.)

Several values for one entry are separate records, joined by “and”; a condition that tells them apart may be missing. Equal values may be shown once. Entries with a potency or affinity are not part of this list.

By Inhibition is commonly meant the change of the read-out against control, counted positive when it falls.

Take `C[C@]12CC[C@@](C)(O1)[C@H]1C=C[C@H](OC(=O)c3ccccc3)[C@H]12`: the Inhibition is 15.14% in assay [1], 5.91% in assay [2] and -25.36% in assay [3].
For `C=C1CC(COCc2ccc(OC)cc2)(COCc2ccc(OC)cc2)C[C@@H]1[C@@H](Nc1ccc(Br)cc1)c1ccccc1`, the values for the Inhibition in assay [1], in assay [2] and in assay [3] were 3.98%, -6.97% and -42.12%, respectively.
For `C=C1CC(COC)(COC)C[C@@H]1[C@@H](Nc1ccc(Br)cc1)c1ccccc1`, the Inhibition was 12.17% in assay [1], 5.3% in assay [2] and -62.06% in assay [3].
Take `C[C@@H]1CC(=O)C=C2C(=O)[C@@H]3[C@@H](C3(C)C)[C@]21C`: the Inhibition was 18.57% in assay [1], -0.58% in assay [2] and -14.72% in assay [3].
On to `C=C1CC(C(=O)OC)(C(=O)OC)C[C@@H]1[C@H](c1ccccc1)n1ccc2ccc(Cl)cc21`, for which the Inhibition was 17.79% in assay [1], 3.75% in assay [2] and -67.72% in assay [3].
For `C[C@]12CC[C@@](C3CCCC3)(O1)[C@H]1C=C[C@H](OC(=O)c3ccccc3)[C@H]12`, in that order: 19.59%, 4.96% and -56.17%.
For `C=C1CC2(COC(C)(C)OC2)C[C@@H]1[C@@H](Nc1ccc(Br)cc1)c1ccccc1`, in that order: 31.4%, 6.45% and -62.96%.
Take `C=C1CC(C(=O)OC)(C(=O)OC)C[C@@H]1[C@H](c1ccccc1)n1ccc2ccccc21`: the Inhibition in assay [1] is 21.67%; in assay [2] it was -0.58%; in assay [3] it was -68.85%.
For `C[C@]12CC[C@@](c3ccc4ccccc4c3)(O1)[C@H]1C=C[C@H](OC(=O)c3ccccc3)[C@H]12` the same measures were 30.93%, 2.97% and -55.94%.
Consider `C[C@]12CC[C@@](c3ccc(C(F)(F)F)cc3)(O1)[C@H]1C=C[C@H](OC(=O)c3ccccc3)[C@H]12`, for which the Inhibition in assay [1] (32 ug/mL) is 10.18% and 19.4%; in assay [2], -0.5% and 4.46%.
Regarding `C[C@]12CC[C@@](c3ccccc3)(O1)[C@H]1C=C[C@H](OC(=O)c3ccccc3)[C@H]12`, the Inhibition in assay [2] is -1.59% and 4.39%; in assay [3] (32 ug/mL) it was -55.26% and -63.64%.
On to `C=C1CC(C(=O)OC)(C(=O)OC)C[C@@H]1[C@@H](NS(=O)(=O)c1ccc(C)cc1)c1ccccc1`, for which the Inhibition in assay [1] is 18.19%; in assay [2], 0.13%; in assay [3] it was -29.89%.
Take `C[C@]12CC[C@@H](O1)[C@H]1C=C[C@H](OC(=O)c3ccccc3)[C@H]12`: the Inhibition was 19.45% in assay [1], 6.1% in assay [2] and -82.89% in assay [3].
`C[C@]12CC[C@@](C3CC3)(O1)[C@H]1C=C[C@H](OC(=O)c3ccccc3)[C@H]12`: the Inhibition was 19.23% and 15.4% in assay [1] (32 ug/mL); 3.68% and 4.72% in assay [2].
